Experimental data as given in PubChem BioAssay (NCATS).
Values without a mark were called inactive. Records with an inconclusive call do not appear. Where a call stands in place of a potency, no number is given. Active and inactive are the calls of the source. Unless noted, calls follow the shape of the dose curve; as a rule, active = well fitted curve in the direction sought with a large enough effect; inconclusive = small, poorly fitted or top-dose-only effect, or another doubt; inactive = no such curve, though single readings can be large; an effect the other way counts as inactive or inconclusive.

How the values were obtained:
[1] = qHTS assay for measurement of the activity of small molecule inhibitors on Zika virus induced Caspase-3 activity in human astrocytoma cells (AID 1224859)
Summary of the method: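 Inhibition of Zika-induced caspase-3/7 activity: SNB-19 cells, 1 h compound pretreatment, ZIKV 2 FFU/cell for 6 h at 37 C, Caspase-Glo luminescence read-out.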

[2] = qHTS assay to identify small molecule inhibitors of chordoma cells - UCH-1 (AID 1259355); also: nearly all actives have a fitted effect of over 55% in size
Summary of the method: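 A 48hr growth-inhibition format: each drug tested at 15 concentrations together with added auranofin, camptothecin, doxorubicin, rubitecan and topotecan, with cell viability quantified as CellTiter-Glo luminescence.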

[3] = qHTS assay to identify small molecule inhibitors of chordoma cells - UCH-2 (AID 1259356); also: series mostly up to about 46 µM
[4] = Natriuretic polypeptide receptor (hNpr1) antagonism - Pilot counterscreen GloSensor control cell line (AID 1347045; calls by dose curve; also: potency is read from the fitted curve at half-maximal effect)
Summary of the method: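 Control counterscreen: luciferase cGMP-biosensor HEK293 cells (no Npr1) received compound for 30 min at room temperature after GloSensor substrate loading. Luminescence was measured before and 20 min after soluble guanylyl cyclase activation by 50 uM nitroprusside.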

[5] = molecular target: Atrial natriuretic peptide receptor 2 (Homo sapiens) (UniProt P20594); test: Natriuretic polypeptide receptor (hNpr2) antagonism - Pilot subtype selectivity assay (AID 1347050; calls by dose curve)
Summary of the method: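 Read-out: GloSensor luminescence (CCD imager), baseline vs post-stimulation. HEK293 cells expressing hNpr2; compounds pre-incubated 30-50 min at ambient temperature; hNppC 1 nM final, 20 min.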

[6] = NS1 protein of Zika virus - qHTS assay to identify small molecule inhibitors in human HEK 293 cells (AID 1347053); also: series mostly up to about 46 µM; nearly all actives have a fitted effect of over 55% in size
Summary of the method: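 TR-FRET signal from two anti-ZIKV NS1 antibodies quantified NS1 in HEK 293 cells 24 h after MR766 infection at MOI = 0.5; compounds were added 1 h before virus. Uninfected cells and infected cells defined the NS1 normalization range.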

[7] = molecular target: T1, Tyrosine-protein phosphatase non-receptor type substrate 1 (Homo sapiens) + Leukocyte surface antigen CD47 (Homo sapiens) (UniProt P78324+Q08722); test: CD47-SIRPalpha protein protein interaction - LANCE assay qHTS validation (AID 1347057; active = well fitted curve in the direction sought with a large enough effect in the signal ratio, with a control signal flat, not every such curve was filed as active; the % refers to the signal ratio; also: series mostly up to about 38 µM)
Summary of the method: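 Inhibition of soluble CD47/SIRPalpha ectodomain association by titrated compounds, measured as 665/615 nm time-resolved FRET ratio after sequential 30 min room-temperature incubations.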

[8] = molecular target: T1, Tyrosine-protein phosphatase non-receptor type substrate 1 (Homo sapiens) + Leukocyte surface antigen CD47 (Homo sapiens); test: CD47-SIRPalpha protein protein interaction - Alpha assay qHTS validation (AID 1347059);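 also: bead proximity luminescence from CD47 binding SIRPalpha after compound preincubation with SIRPalpha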
Summary of the method: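 In PBS (pH 7.4) with 0.05% IGEPAL CA-630, compound is preincubated with biotin-Avi-SIRPalpha ectodomain before His-CD47 ectodomain and affinity beads are added. Light-protected room-temperature incubations; AlphaScreen readout.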

[9] = molecular target: Parathyroid hormone/parathyroid hormone-related peptide receptor (Homo sapiens) (UniProt Q03431); test: qHTS for PTHR1 Agonists: Optimization Screen against the NCGC LOPAC library (AID 1347079);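 also: GloSensor cAMP luminescence in HEK-293 GP2 cells expressing human PTHR1 with IBMX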
Summary of the method: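 HEK-293 GP2 cells, PTHR1 + GloSensor cAMP; 3000 cells/well, o/n. Luciferin + IBMX 0.5mM each (stock), 1 hr 37C. Cpd titration, 1 hr 37C. Lum after 15 min RT. Ctrl M-PTH(1-15) top 10uM.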

[10] = qHTS of pediatric cancer cell lines to identify multiple opportunities for drug repurposing: Primary screen for TC32 cells (AID 1347089); also: nearly all actives have a fitted effect of over 60% in size
Summary of the method: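 TC32 cells, 500-1,000/well in growth medium, compound-treated 48 h at 37 °C; viability from CellTiter-Glo luminescence. Primary screen: MIPE 11-point (0.78 nM–46 µM final), NPC 8-point (0.59 nM–46 µM final); confirmatory at 11-point dilutions.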

[11] = qHTS of pediatric cancer cell lines to identify multiple opportunities for drug repurposing: Primary screen for DAOY cells (AID 1347090); also: series mostly up to about 46 µM; nearly all actives have a fitted effect of over 55% in size
Summary of the method: (§1)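 Eight- or eleven-point concentration series, 48 h treatment at 37 degrees C in growth media; readout CellTiter-Glo luminescence. Potency and efficacy were taken from the concentration-response curves.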

[12] = qHTS of pediatric cancer cell lines to identify multiple opportunities for drug repurposing: Primary screen for SJ-GBM2 cells (AID 1347091)
Summary of the method: as §1

[13] = molecular target: Atrial natriuretic peptide receptor 1 (Homo sapiens) (UniProt P16066); test: Natriuretic polypeptide receptor (hNpr1) antagonism - Pilot screen (AID 1347049; calls by dose curve;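 also: HEK293 cells with hNpr1 and GloSensor cGMP luciferase stimulated by 0.1 nM hNppA; agonist-evoked cGMP luminescence read 20 min after hNppA addition; series mostly up to about 58 µM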)
Summary of the method: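 Cells expressing receptor plus cGMP biosensor are seeded and incubated overnight at 37C, then loaded with GloSensor reagent (2% final) at room temperature for 2 h. Library compounds go on for 30 min. A pre-read precedes agonist (hNppA, 0.1 nM final) and a 20-min readout.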

[14] = molecular target: T1, Tyrosine-protein phosphatase non-receptor type substrate 1 (Homo sapiens) + Leukocyte surface antigen CD47 (Homo sapiens); test: CD47-SIRPalpha protein protein interaction - HTRF assay qHTS validation (AID 1347058; active = well fitted curve in the direction sought with a large enough effect in the signal ratio, not every such curve was filed as active; the % refers to the signal ratio; also: series mostly up to about 38 µM)
Summary of the method: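 Soluble extracellular domains (6His-CD47, Avi-tag-biotinylated SIRPalpha) in PBS pH 7.4 with 0.05% IGEPAL CA-630. Compounds were preincubated 30 min at RT with CD47 and anti-His-Eu, then SIRPalpha and SAV-XL665 were added. TR-FRET 665/615 ratio.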

[15] = P-glycoprotein substrates identified in KB-8-5-11 adenocarcinoma cell line, qHTS therapeutic library screen (AID 1346987); also: nearly all actives have a fitted effect of over 65% in size; also: potency is read from the fitted curve at half-maximal effect
Summary of the method: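 Compounds are pinned in dose-response onto KB-8-5-11 cells (500 cells/well, colchicine-free medium) and left 72 h at 37 degree C. CellTiter-Glo luminescence then yields AC50 values.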

T1 sequence (P78324 whole entry, looked up, the tested form may be a part): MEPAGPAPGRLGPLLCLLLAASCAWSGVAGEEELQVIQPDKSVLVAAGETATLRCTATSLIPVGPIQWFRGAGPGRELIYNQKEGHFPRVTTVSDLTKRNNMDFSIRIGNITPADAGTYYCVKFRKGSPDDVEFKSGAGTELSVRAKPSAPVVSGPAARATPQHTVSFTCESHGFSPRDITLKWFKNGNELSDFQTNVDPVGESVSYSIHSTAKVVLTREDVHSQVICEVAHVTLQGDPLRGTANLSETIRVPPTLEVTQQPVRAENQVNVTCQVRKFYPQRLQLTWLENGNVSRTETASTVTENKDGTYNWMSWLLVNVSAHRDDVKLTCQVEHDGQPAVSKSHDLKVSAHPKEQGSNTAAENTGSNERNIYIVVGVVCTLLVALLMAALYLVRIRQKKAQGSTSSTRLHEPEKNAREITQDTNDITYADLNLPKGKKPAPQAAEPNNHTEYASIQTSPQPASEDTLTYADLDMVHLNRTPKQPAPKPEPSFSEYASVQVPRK
T1 sequence (Q08722 whole entry, looked up, the tested form may be a part): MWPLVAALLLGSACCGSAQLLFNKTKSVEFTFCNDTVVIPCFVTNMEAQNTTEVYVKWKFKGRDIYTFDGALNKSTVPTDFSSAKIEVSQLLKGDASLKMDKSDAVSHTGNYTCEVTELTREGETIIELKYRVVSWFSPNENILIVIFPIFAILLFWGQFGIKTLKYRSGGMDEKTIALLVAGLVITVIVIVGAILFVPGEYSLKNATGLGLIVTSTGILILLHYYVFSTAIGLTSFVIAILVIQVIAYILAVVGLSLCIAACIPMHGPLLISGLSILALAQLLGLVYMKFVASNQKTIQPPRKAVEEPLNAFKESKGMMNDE
Sequence of Atrial natriuretic peptide receptor 1 (Homo sapiens) (P16066 whole entry, looked up): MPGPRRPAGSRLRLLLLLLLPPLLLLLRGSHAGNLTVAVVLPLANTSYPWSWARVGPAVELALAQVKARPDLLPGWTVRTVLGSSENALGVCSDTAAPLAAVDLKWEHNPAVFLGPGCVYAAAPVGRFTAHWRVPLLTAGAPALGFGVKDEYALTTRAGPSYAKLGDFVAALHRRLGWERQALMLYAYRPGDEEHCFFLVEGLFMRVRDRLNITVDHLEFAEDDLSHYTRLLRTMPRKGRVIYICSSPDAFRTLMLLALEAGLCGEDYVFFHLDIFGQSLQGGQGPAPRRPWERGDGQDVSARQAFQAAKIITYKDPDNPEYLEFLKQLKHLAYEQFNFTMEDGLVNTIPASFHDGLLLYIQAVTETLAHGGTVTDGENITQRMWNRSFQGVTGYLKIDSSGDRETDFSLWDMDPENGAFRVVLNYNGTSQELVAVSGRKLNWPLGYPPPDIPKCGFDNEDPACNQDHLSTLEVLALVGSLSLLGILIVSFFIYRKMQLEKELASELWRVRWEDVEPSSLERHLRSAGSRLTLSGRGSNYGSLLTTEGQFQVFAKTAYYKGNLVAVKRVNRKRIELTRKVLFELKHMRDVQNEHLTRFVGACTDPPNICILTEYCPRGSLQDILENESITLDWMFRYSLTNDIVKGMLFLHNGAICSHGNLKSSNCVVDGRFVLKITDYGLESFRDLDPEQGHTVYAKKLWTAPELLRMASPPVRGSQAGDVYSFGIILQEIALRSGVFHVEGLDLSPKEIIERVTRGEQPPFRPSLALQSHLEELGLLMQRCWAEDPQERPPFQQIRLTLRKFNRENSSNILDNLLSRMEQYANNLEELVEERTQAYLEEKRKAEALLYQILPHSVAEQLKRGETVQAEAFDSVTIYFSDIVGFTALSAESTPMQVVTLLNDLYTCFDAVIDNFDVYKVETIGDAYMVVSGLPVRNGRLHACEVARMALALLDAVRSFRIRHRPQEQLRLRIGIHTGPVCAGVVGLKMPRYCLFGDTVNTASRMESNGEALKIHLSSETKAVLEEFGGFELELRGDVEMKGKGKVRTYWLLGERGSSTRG
Sequence of Atrial natriuretic peptide receptor 2 (Homo sapiens) (P20594 whole entry, looked up): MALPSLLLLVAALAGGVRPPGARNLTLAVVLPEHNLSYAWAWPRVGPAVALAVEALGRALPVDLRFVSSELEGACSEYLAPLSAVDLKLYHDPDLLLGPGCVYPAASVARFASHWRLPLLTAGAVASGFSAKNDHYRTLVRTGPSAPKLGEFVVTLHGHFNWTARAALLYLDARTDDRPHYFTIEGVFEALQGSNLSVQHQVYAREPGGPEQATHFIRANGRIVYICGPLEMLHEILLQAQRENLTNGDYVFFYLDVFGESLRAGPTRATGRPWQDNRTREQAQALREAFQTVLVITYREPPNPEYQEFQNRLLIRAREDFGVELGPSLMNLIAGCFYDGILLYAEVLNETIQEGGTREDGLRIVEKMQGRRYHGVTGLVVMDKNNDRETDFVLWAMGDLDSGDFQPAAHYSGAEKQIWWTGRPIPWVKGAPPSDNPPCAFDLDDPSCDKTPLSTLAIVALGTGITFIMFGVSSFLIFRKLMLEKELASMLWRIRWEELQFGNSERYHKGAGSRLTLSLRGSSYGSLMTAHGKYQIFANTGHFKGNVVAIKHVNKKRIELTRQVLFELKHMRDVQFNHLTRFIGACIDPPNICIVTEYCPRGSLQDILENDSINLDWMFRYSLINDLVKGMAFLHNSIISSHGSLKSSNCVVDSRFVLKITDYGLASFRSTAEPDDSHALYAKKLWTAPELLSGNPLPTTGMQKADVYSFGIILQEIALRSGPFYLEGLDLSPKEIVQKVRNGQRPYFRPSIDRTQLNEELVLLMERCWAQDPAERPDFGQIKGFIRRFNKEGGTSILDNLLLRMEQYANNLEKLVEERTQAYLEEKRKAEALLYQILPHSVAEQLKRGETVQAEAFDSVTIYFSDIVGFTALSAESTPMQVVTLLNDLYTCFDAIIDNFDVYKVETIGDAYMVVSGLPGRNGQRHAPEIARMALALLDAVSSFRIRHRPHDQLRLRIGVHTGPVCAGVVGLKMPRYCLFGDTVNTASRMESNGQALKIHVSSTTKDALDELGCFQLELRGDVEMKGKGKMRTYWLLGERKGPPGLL
Sequence of Parathyroid hormone/parathyroid hormone-related peptide receptor (Homo sapiens) (Q03431 whole entry, looked up): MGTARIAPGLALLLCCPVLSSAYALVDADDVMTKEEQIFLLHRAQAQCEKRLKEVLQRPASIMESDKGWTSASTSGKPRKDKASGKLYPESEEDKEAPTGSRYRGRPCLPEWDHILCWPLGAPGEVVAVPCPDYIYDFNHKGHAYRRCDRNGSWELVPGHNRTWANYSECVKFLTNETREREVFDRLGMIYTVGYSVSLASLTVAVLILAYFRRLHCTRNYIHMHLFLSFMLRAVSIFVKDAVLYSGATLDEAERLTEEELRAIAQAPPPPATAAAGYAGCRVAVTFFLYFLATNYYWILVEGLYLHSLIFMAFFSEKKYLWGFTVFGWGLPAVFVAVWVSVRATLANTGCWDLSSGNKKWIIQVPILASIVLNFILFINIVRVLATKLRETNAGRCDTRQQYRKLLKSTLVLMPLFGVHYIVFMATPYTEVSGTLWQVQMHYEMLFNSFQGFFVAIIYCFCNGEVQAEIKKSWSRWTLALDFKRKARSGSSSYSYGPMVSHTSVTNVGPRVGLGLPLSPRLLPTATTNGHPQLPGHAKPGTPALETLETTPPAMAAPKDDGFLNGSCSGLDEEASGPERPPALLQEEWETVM

Structure (SMILES)	outcome [1]	Potency [2]	Potency [3]	Potency [4]	Potency [5]	outcome [6]	outcome [7]	Potency [8]	outcome [9]	Potency [10]	Potency [11]	Potency [12]	Potency [13]	outcome [14]	Potency [15]	activity change, negative = cytotoxic [10]	activity change, negative = cytotoxic [11]	activity change, negative = cytotoxic [12]
CCOC(=O)C1=C(C)NC(C)=C(C(=O)OC)C1c1cccc([N+](=O)[O-])c1 (configuration not stated)	inactive	inactive	inactive	inactive	inactive	inactive	inactive	inactive	inactive	inactive	inactive	inactive						
C[C@]12CC[C@@H]3c4ccc(O)cc4C[C@@H](CCCCCCCCCS(=O)CCCC(F)(F)C(F)(F)F)[C@H]3[C@@H]1CC[C@@H]2O (some centres not stated)	inactive	inactive	inactive	inactive	inactive	inactive	inactive	inactive		inactive	inactive		inactive	inactive				
O=C(O)CN(CCN(CC(=O)O)CC(=O)O)CCN(CC(=O)O)CC(=O)O	inactive	inactive	inactive	inactive	inactive	inactive	inactive		inactive	inactive	inactive	inactive	inactive	inactive	inactive			
c1cc(CN2CCCCC2)cc(OCCCNc2nc3ccccc3s2)c1	inactive	inactive	inactive		inactive	inactive	inactive	inactive	inactive	inactive	inactive		inactive	inactive	14.6 µM (active)			
CCCCNC(=O)NS(=O)(=O)c1ccc(C)cc1	inactive	inactive	inactive		inactive	inactive	inactive	inactive	inactive	inactive	inactive	inactive	inactive	inactive				
COc1cc(C(=O)OCCCN2CCCN(CCCOC(=O)c3cc(OC)c(OC)c(OC)c3)CC2)cc(OC)c1OC	inactive		inactive	inactive	inactive	inactive	inactive	inactive	inactive	inactive	inactive		inactive	inactive				
CCN1CCC[C@H]1CNC(=O)c1c(O)c(Cl)cc(Cl)c1OC	inactive	inactive	inactive		inactive	inactive	inactive	inactive	inactive	inactive	inactive	inactive	inactive	inactive				
CN1C(=O)CC[C@H]1c1cccnc1	inactive	inactive	inactive	inactive	inactive	inactive	inactive	inactive	inactive	inactive	inactive	inactive	inactive	inactive	inactive			
CC(=O)Oc1cc(C(C)C)c(OCCN(C)C)cc1C	inactive		inactive		inactive	inactive			inactive	inactive	inactive	inactive	inactive					
CNCCCN1c2ccccc2CCc2ccccc21	inactive	inactive	inactive			inactive	inactive	inactive		inactive	inactive		inactive	inactive				
NC(=O)c1ncn([C@@H]2O[C@H](CO)[C@@H](O)[C@H]2O)c1O	inactive	inactive	inactive	inactive	inactive	inactive	inactive	inactive		inactive	inactive	inactive	inactive	inactive	inactive			
CN(C)CCCN1c2ccccc2Sc2ccccc21	inactive	inactive	inactive			inactive	inactive	inactive	inactive	inactive	inactive		inactive	inactive				
CN1CCN(CC(=O)N2c3ccccc3C(=O)Nc3cccnc32)CC1	inactive	inactive	inactive	inactive	inactive	inactive	inactive	inactive	inactive				inactive			4.32% [at 4.81 µM]	1.05% [at 4.84 µM]	3.45% [at 4.84 µM]
Cc1nc2sccn2c(=O)c1CCN1CCC(=C(c2ccc(F)cc2)c2ccc(F)cc2)CC1	inactive	inactive	inactive		inactive	inactive	inactive	inactive	inactive	inactive	inactive		inactive	inactive				
Cc1ccc(/C(=C\CN2CCCC2)c2ccccn2)cc1	inactive	inactive	inactive	inactive	inactive	inactive	inactive	inactive	inactive	inactive	inactive	inactive	inactive	inactive				
O=C(O)CCCCCCCC(=O)O	inactive	inactive	inactive	inactive	inactive	inactive	inactive	inactive	inactive	inactive	inactive	inactive	inactive	inactive				
CN(C)[C@@H]1C(=O)C(C(N)=O)=C(O)[C@@]2(O)C(=O)C3=C(O)c4c(O)ccc(Cl)c4[C@@H](O)[C@H]3C[C@@H]12	inactive	inactive	inactive	inactive	inactive	inactive	inactive			inactive	inactive	inactive	inactive					
NC(=O)N1c2ccccc2C=Cc2ccccc21	inactive		inactive		inactive	inactive	inactive	inactive		inactive	inactive	inactive	inactive	inactive	inactive			
COC(=O)C1=C(C)NC(C)=C(C(=O)OCCN(C)Cc2ccccc2)C1c1cccc([N+](=O)[O-])c1 (configuration not stated)	inactive	inactive	inactive	16.5 µM (active)		inactive	inactive		inactive	inactive								
OC(CCN1CCCCC1)(c1ccccc1)C1CCCCC1 (configuration not stated)	inactive	inactive	inactive			inactive			inactive	inactive	inactive		inactive		inactive			
O=C(CCCN1CCC(O)(c2cccc(C(F)(F)F)c2)CC1)c1ccc(F)cc1	inactive	inactive	inactive		inactive	inactive	inactive	inactive		inactive	inactive		inactive	inactive				
COC(=O)[C@H]1[C@H]2C[C@@H]3c4[nH]c5cc(OC)ccc5c4CCN3C[C@H]2C[C@@H](OC(=O)c2cc(OC)c(OC)c(OC)c2)[C@@H]1OC	inactive	inactive	inactive	inactive	inactive	inactive	inactive			inactive		inactive	inactive		inactive			
CN/C(=C\[N+](=O)[O-])NCCSCc1ccc(CN(C)C)o1	inactive	inactive	inactive	inactive	inactive	inactive	inactive	inactive		inactive	inactive	inactive	inactive	inactive	inactive			
